# Only some compounds are listed: those with a hit (about 1.6% of all), similar ones and a draw of the others.
# VCAM1 TNFa inh = reduces TNF alpha induced VCAM1 expression in HUVEC. 0.48% of 95,000 active. HUVEC TNFa-induced VCAM-1 immunofluorescence, high-content imaging. AID 802. inhibition, % at 2 µM;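 active means inhibition above the batch mean plus 3 SD, with images confirmed as a hit by eye, cut at about 37% in these data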;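 further: 0% = TNF-stimulated DMSO wells and 100% = unstimulated control wells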
# Phagocytosis inh = inhibitors of macrophage phagocytosis; J774A.1 macrophage IgG-bead phagocytosis, imaging; inhibition, % at 5 µM; 0.07% of 110,000 active;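 active means inhibition above the mean of the plate negative controls plus 5 SD, cut at about 13% in these data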;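 further: phagocytic index as fraction of beads internalized from green versus red external bead signal; plate controls were DMSO negative control for no effect and cytochalasin-D positive control for full effect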
# E-sel TNF inh = TNF alpha driven E-selectin expression inhibition | HUVEC TNFa-induced E-selectin immunofluorescence, high content | 0.71% of 120,000 active | inhibition, % at 2 µM | AID 1246;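 active means inhibition above the batch mean plus 3 SD, and confirmed as a hit on visual image review, cut at about 43% in these data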;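 further: 0% = TNF-stimulated DMSO wells and 100% = unstimulated control wells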
# cytoskel mod = alters cytoskeleton assembly in HUVEC cells; 0.18% of 91,000 active; inhibition, % at 2 µM; HUVEC TNFa F-actin phalloidin imaging, high content; AID 836;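 active means inhibition above the batch mean plus 3 SD and confirmed as a hit by visual image inspection, cut at about 30% in these data, passing the limit was not always enough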
# TNFa cytotox = HUVEC cytotoxicity counter-screen, TNF alpha stimulated | HUVEC TNFalpha-stimulated, Hoechst cell count, imaging | cell count reduction, % at 2 µM | 0.17% of 93,000 active | AID 848;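 active means cell count reduction exceeding the screen mean by over 5 SD, scaled to untreated wells per plate, cut at about 78% in these data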;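 further: cells counted after 24 h of TNF alpha exposure following the 1 h pretreatment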
# INS promoter inh = TRM-6 insulin promoter activity inhibition; TRM-6 cells (human fetal islet line), insulin promoter-eGFP reporter, imaging; reporter expression induced with tamoxifen; inhibition, % at 2 µM; 0.9% of 130,000 active;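 active means inhibition above the mean plus 3 SD, with well images judged a real hit on visual review, cut at about 60% in these data, passing the limit was not always enough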
# Active calls of the source: *; x = no result given; [ ] = remark or other dose.
SMILES,VCAM1 TNFa inh,Phagocytosis inh,E-sel TNF inh,cytoskel mod,TNFa cytotox,INS promoter inh
Cc1c(Cl)cnc(NC(=O)COC(=O)c2nn(C)c(=O)c3ccccc23)c1Cl,x,-16,64*,x,x,x
C=CCNC(=S)NNC(=O)c1ccc(OCC)cc1,0,-2,53*,13,-7,-5
CCN(Cc1ccccc1)S(=O)(=O)c1ccc(C(=O)N2CCN(c3nc4ccccc4s3)CC2)cc1,x,-4,11,x,x,31
Cc1ccc2c(Cl)c(C)c(N3CCCCC3)nc2n1,x,-3,x,x,x,83*
CCOC(=O)c1[nH]c(C)c(C(=O)N2CCc3ccccc32)c1C,54*,x,16,-15,58,-61
COc1cccc(CC2CC(=O)N(c3ccc4c(C)cc(=O)oc4c3)C2=O)c1 (centres undefined),x,x,x,x,x,27
Cc1cccc(N2CCN(C(=O)C(C)C)CC2)c1C,-8,0,10,-25,-6,79*
Cc1cccc(C(C)C)c1NC(=O)COC(=O)COc1ccc2c(C)cc(=O)oc2c1,x,-7,2,x,x,x
Cc1cc(C)cc(NC(=O)CSCc2nc3c(nnn3Cc3ccc(F)cc3)c(=O)[nH]2)c1,15,x,19,1,-27,-75
C/C(=N/NC(=O)c1cnccn1)c1cccs1,x,-5,x,x,x,40
O=C(CSc1nc2cccnc2n1Cc1ccccc1)NC1CCCCC1,-4,x,4,-11,-9,-47
O=C1CN(C(=O)COc2ccc(F)cc2Br)c2ccccc2N1,x,x,26,x,x,-45
COc1ccc2[nH]c(C)c(CN3CCCCC3)c(=O)c2c1,x,-1,x,x,x,x
Cc1cc(-c2nnc(CCC(=O)N(CC3CCC3)CC3CCCO3)o2)no1 (centres undefined),x,x,13,x,x,x
CCOC(=O)C1=C(C)OC(N)=C(C#N)C1c1cc2c(cc1[N+](=O)[O-])OCO2 (centres undefined),x,x,x,x,x,-100
O=C(O)CCC(=O)NC1CCCCC1NC(=O)CCC(=O)O (centres undefined),-1,x,-12,6,-4,-6
Cc1ccc(C)c(OCC(=O)N/N=C\c2cccn2C)c1,x,x,x,x,x,-60
CC(=O)c1sc2nc(C)cc(C)c2c1N,-17,-1,-39,-30,2,77*
N=c1c2c(-c3ccccc3)c(-c3ccccc3)n(Cc3ccccc3)c2ncn1CCCn1ccnc1,73*,x,-20,-52,14,x
CCN(CC)S(=O)(=O)c1ccc(NC(=O)c2cc(C(=O)OC)cc([N+](=O)[O-])c2)cc1,x,2,x,x,x,71*
O=c1c(Cl)c(N2CCOCC2)cnn1-c1nc2ccccc2[nH]1,x,x,42,x,x,-11
O=C1Nc2ccc(S(=O)(=O)N3CCCC3)c3cccc1c23,-14,-1,18,-2,-12,-25
O=C(Oc1ccccc1N1C(=O)C2CC=CCC2C1=O)c1ccc(Br)cc1 (centres undefined),x,-9,78*,x,x,x
Cc1nc(N/N=C/c2ccc(O)cc2)c2cnn(-c3ccccc3)c2n1,x,x,x,x,x,89*
COc1cc(N2CCCC2)c(OC)cc1/C=c1/sc2nc3ccccc3n2c1=O,22,-1,x,31*,-13,x
SMILES,VCAM1 TNFa inh,Phagocytosis inh,E-sel TNF inh,cytoskel mod,TNFa cytotox,INS promoter inh
O=C(O)CCN1C(=O)C2CCCCC2C1=O (centres undefined),-8,x,-13,x,-3,-26
CC1(C)Cc2c(sc3ncnc(N)c23)CO1,-10,-1,1,-17,21,83*
Cc1c(CNC(=O)c2cnn3c2NC(c2ccc(Br)cc2)CC3C(F)(F)F)cnn1C (centres undefined),-7,1,15,4,-9,81*
O=C(N1CCCCC1)N1CCN(S(=O)(=O)c2ccc(Cl)cc2)CC1,x,x,-32,x,x,-62
OCCN=C1CCCc2c1[nH]c1ccc(Br)cc21,92*,x,x,-8,45,20
COc1ccc(-c2c3c(=O)n(C)c(=O)n(C)c3cn2Cc2cccnc2)cc1,-30,0,17,1,-76,73*
CN(C)c1ccc(/C=N/c2cc(-c3ccccc3)nn2-c2ccccc2)cc1,-26,-1,-10,-21,-36,-14
CC1=Nn2c(nnc2-c2ccccc2Cl)SC1,-3,0,-4,23,-18,88*
C1=C(CCNCC2CCCCC2)CCCC1,1,-2,-32,-12,-17,-17
CC(C)Cc1nc(C(N)=O)c2[nH]c(=O)n(-c3ccc(F)cc3)c2n1,14,x,-5,14,-27,x
CC(C)CCNC(=O)NC(=O)COC(=O)C1=COCCO1,-3,x,1,-1,-15,78*
CC(/C=N/NC(=O)c1n[nH]c2c1CCC2)=C\c1ccccc1,67*,7,36,-10,70,-58
Cn1ccnc1SCC(=O)Nc1cccc([N+](=O)[O-])c1,x,x,-17,x,x,x
O=C(c1ccccc1F)N1CCN(c2ccccc2F)CC1,x,0,91*,x,x,x
OCCN=C(c1ccccc1)C12CN3CN(CN(C3)C1)C2,60*,0,x,13,-44,x
O=C(Nc1cccc(C(=O)N2CCN(c3ccc(F)cc3)CC2)c1)c1ccccc1,x,x,x,x,x,9
Cc1cc2ncn(S(=O)(=O)c3ccc(S(=O)(=O)N4CCOCC4)cc3)c2cc1C,9,-4,9,-16,6,-21
COc1ccc(C2(CNC(=O)c3cc([N+](=O)[O-])cc([N+](=O)[O-])c3)CCCC2)cc1OC,x,x,63*,x,x,0
N#C/C(=C\C1CC2C=CC1C2)c1nc2ccccc2[nH]1 (centres undefined),10,0,6,6,-11,79*
CC(/C=N/NC(=O)Cc1cccs1)=C\c1ccccc1,x,-1,13,x,x,-8
Cn1nnnc1SCC(=O)Nc1cccc([N+](=O)[O-])c1,x,x,76*,x,x,x
O=[N+]([O-])c1ccc(Nc2nc(NC3CCCCC3)nc(N3CCCC3)n2)cc1,x,x,x,x,x,-13
COc1ccc(-n2c(=S)[nH]c3cc(C(=O)NCc4ccco4)ccc3c2=O)cc1OC,3,-4,67*,36,3,x
COc1ccc(Cn2c(CCCO)nc3ccccc32)cc1OC,0,-1,3,-12,81*,26
CN(C)C(=C(C#N)C#N)N1CCN(c2ccc(Cl)cc2)CC1,x,x,x,x,x,-26
SMILES,VCAM1 TNFa inh,Phagocytosis inh,E-sel TNF inh,cytoskel mod,TNFa cytotox,INS promoter inh
Nc1cnccc1C(=O)O,x,x,x,x,x,-20
COc1ccc(C(C#N)N2CCCCCC2)cc1OC (centres undefined),-2,1,17,9,-19,x
COc1ccc(N=C2SC(C(=O)O)CC(=O)N2C)cc1 (centres undefined),-4,-1,-1,-19,-30,31
O=S1(=O)CCN(C(CCO)c2cccc(C(F)(F)F)c2)CC1 (centres undefined),x,x,95*,x,x,-244
Cc1nc2ncnn2c(C)c1CCC(=O)NCc1ccccc1,14,1,62*,-15,-26,x
CCN(Cc1ccccc1)C(=O)c1nn(-c2ccc(OC)cc2)c(=O)c2c1c1ccccc1n2C,x,x,x,x,x,-20
Cc1cc(C(=O)N2CCc3ccccc32)c2ccccc2n1,3,0,64*,3,-14,x
Cc1ccc(SCC(=O)Nc2cccc(NC(=O)c3ccco3)c2)cc1,9,x,6,-3,7,-21
Cc1cccc(C)c1NC(=O)CC(NCCc1ccccc1)C(=O)O (centres undefined),x,-4,x,x,x,x

# Screens from PubChem.
